# Screening data from PubChem BioAssay.
# Hits are enriched below; roughly 0.51% of the tested compounds scored in any of these assays.
# E coli growth-1: E. coli V3065 growth inhibition, primary screen, counter-screen for AddAB inhibitor project, absorbance, OD600. inhibition, % at 11.9 µM. 18 h. 0.27% of 330,000 active;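 active means inhibition above the campaign's mean inhibition across all tested compounds plus 3 SD, cut at about 9.9% in these data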;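 further: uninfected addAB+ strain grown without phage in ampicillin broth; 0% = DMSO wells and 100% = ciprofloxacin 0.95 µg/ml wells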
# phage Ecoli inh: growth loss of phage-infected E. coli, primary screen, RecBCD inhibitor project, absorbance, with phage, HTS | 0.26% of 360,000 active | inhibition, % at 11.9 µM; in the data active means inhibition above about 11%
# Tat export inh: E. coli Tat export inhibitors, primary screen, MC4100, TorA-mCherry reporter, fluorescence, single point; AID 488895, 2010; 0.036% of 340,000 active; inhibition, % at 10 µM;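 active means mean replicate inhibition at least 50% and at least half of replicates individually reaching 50%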;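 further: exported cargo escapes ClpAP degradation while cytoplasmic cargo is degraded and loses fluorescence; 0% = median of neutral control wells and 100% = median of NaSCN control wells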
# AddAB inh: growth inhibition of E. coli expressing H. pylori AddAB, primary screen, AddAB inhibitor project, absorbance; 0.29% of 330,000 active; inhibition, % at 11.9 µM; in the data active means inhibition above about 12%;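 further: 0% = vehicle wells of infected cells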
# E coli growth-2: E. coli growth inhibition, primary screen, OD600; Escherichia coli growth, 23 h; hits give low values; OD600 absorbance (test concentration not listed); 0.21% of 330,000 active; AID 1053175, 2014;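 active means OD600 absorbance below the run mean of sample wells minus 3.6 SD, in any replicate, cut at about 0.56 in these data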
# RecBCD conf: growth loss of phage-infected RecBCD+ E. coli, confirmation, RecBCD inhibitor project, absorbance, E. coli V66, T4 gene 2 phage | shares compounds with phage Ecoli inh | E. coli V66 + T4 2- phage, growth OD | inhibition, % at 11.9 µM | 45% of 890 active;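 active means mean inhibition over triplicates exceeding the hit threshold derived in the original primary screen, cut at about 11% in these data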
# Ecoli viability: E. coli viability inhibition, counter-screen for RecBCD inhibitor project, absorbance, high throughput; shares compounds with phage Ecoli inh; absorbance (OD) growth; inhibition, % at 11.9 µM; 29% of 890 active; AID 651983, 2013; in the data active means inhibition above about 20%;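 further: E. coli strain V66 grown with compound alone and no phage infection; 0% = bacteria with DMSO vehicle only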
# AddAB counter: growth loss of phage-infected AddAB-carrying E. coli, confirmation, counter-screen for RecBCD inhibitor project, absorbance, E. coli V3065, T4 phage; shares compounds with phage Ecoli inh; E. coli expressing H. pylori AddAB + T4 phage, OD growth; gene 2 mutant T4, recBCD-deleted host; inhibition, % at 11.9 µM; 45% of 890 active; AID 651984, 2013;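 active means mean inhibition above the solvent-only control wells' mean plus 3 SD, cut at about 22% in these data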;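 further: higher means less bacterial growth from phage killing when AddAB is blocked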
# * marks the source's active call; other numbers are inactive results; nt = not tested or not shown; ! = not confirmed by another sample.
SMILES,E coli growth-1,phage Ecoli inh,Tat export inh,AddAB inh,E coli growth-2,RecBCD conf,Ecoli viability,AddAB counter
C=CCc1cccc(C=NNC(=O)CCC(=O)Nc2ccc(C)cc2)c1O,nt,nt,nt,nt,0.75,nt,nt,nt
Cc1cccc(N=Nc2ccc(O)c3ncccc23)c1,6,16*,2,9,0.72,5,7,5
O=Cc1cc(N=Nc2ccccc2Cl)ccc1O,7,12*,0,7,0.68,5,7,1
O=C(CSc1nnc(SCc2ccccc2Cl)s1)NN=Cc1ccc(C(=O)O)cc1,nt,nt,nt,nt,0.71,nt,nt,nt
O=C1C=CC(n2cc(F)c(=O)[nH]c2=O)O1 (stereo not given),nt,24*,nt,nt,nt,32*,22*,46*
Cn1ccsc1=NC(=O)c1ccc([N+](=O)[O-])o1,99*,100*,12,99*,0.062*,99*,101*,101*
O=C(Nc1cc(Cl)ccc1O)c1snnc1-c1ccccc1,9.8*,14*,13,11,0.61,5,8,4
CC(=NNC(=O)c1ccccc1O)C1C(=O)c2ccccc2C1=O,nt,nt,nt,nt,0.67,nt,nt,nt
C=CCc1cccc(/C=N/NC(=O)CCCNc2ccc(C)cc2)c1O,2,12*,8,0,nt,1,3,5
Cc1ccc(NCC(=O)N/N=C\c2ccc([N+](=O)[O-])o2)cc1,4,7,-6,8,nt,nt,nt,nt
O=C(N/N=C/c1c(O)n(Cc2ccccc2)c(=O)c2ccccc12)c1cccnc1,11*,15*,-1,6,0.71,9,11,20
O=[N+]([O-])c1cc(S(=O)(=O)N2CCCC2)ccc1NN=Cc1ccccn1,nt,nt,nt,nt,0.69,nt,nt,nt
Cc1cccc(C2C3C(=O)N(Cc4ccccc4)C(=O)C3[C@]3(Cc4ccccc4)C(=O)N(c4ccc(C(F)(F)F)cc4)C(=O)N23)c1 (stereo not given in full),nt,nt,nt,nt,0.7,nt,nt,nt
CNc1ncnc(Sc2nc(N)nc3nc[nH]c23)c1[N+](=O)[O-],nt,62*,-1,nt,nt,55*,65*,79*
CCC(=O)NC(c1cc(Cl)c2cccnc2c1O)C1CC1 (stereo not given),11*,14*,5,8,0.68,3,5,7
CCN(CC)S(=O)(=O)c1cc(OC)ccc1N=Nc1ccc(O)c2ncccc12,nt,12*,2,nt,nt,1,2,2
C=CCn1c(O)c(N=Nc2ccccc2)c2ccccc21,-4,4,-1,-2,nt,nt,nt,nt
CC(CCc1ccco1)NC(=O)Cn1ncc2c(=O)oc3ccccc3c21 (stereo not given),-2,99*,0,4,0.67,-4,-4,-4
Cc1nn(-c2cccc(C(F)(F)F)c2)c(Cl)c1C=Nn1cnnc1,nt,nt,nt,nt,0.73,nt,nt,nt
NS(=O)(=O)c1ccc(NC(=S)Nc2ccc(S(=O)(=O)Nc3nccs3)cc2)cc1,nt,11*,nt,nt,nt,3,3,8
O=c1cc(-c2ccccc2)oc2cc(O)c(O)c(O)c12,11*,12*,10,12,0.69,6,9,7
CCOC(=O)C=C1CN(CCC(C)C)S(=O)(=O)c2ccccc21,nt,nt,nt,nt,0.66,nt,nt,nt
O=C(Nc1ccc(OC(F)F)cc1)Nc1cccc(C(F)(F)F)c1,13*,12*,-33,11,0.53*,11*,12,10
Cc1ccc(CN2Cc3cccc4c3C(CC2=O)C(O)C(O)C4)cc1 (stereo not given),nt,nt,nt,nt,0.69,nt,nt,nt
O=C1NCCOc2ccccc21,nt,4,nt,nt,nt,nt,nt,nt
SMILES,E coli growth-1,phage Ecoli inh,Tat export inh,AddAB inh,E coli growth-2,RecBCD conf,Ecoli viability,AddAB counter
COc1cc(C=NNC(N)=O)cc(Br)c1OCc1ccc(C)cc1,nt,nt,nt,nt,0.71,nt,nt,nt
CCCC(=O)NC(Nc1ccc(S(=O)(=O)Nc2cc(C)on2)cc1)(C(=O)OCC)C(F)(F)F (stereo not given),0,4,-6,2,0.71,nt,nt,nt
Oc1c(C(Nc2cccc(C(F)(F)F)c2)c2ccncc2)ccc2cccnc12 (stereo not given),-9,1,4,-7,0.65,nt,nt,nt
O=C(Nc1ccccc1SC(=O)c1ccccc1)c1ccccc1,nt,1,nt,nt,nt,nt,nt,nt
CC(CC(=O)Nc1cccc(Cl)c1C)=NNC(=O)C(=O)NCC(C)C,nt,nt,nt,nt,0.69,nt,nt,nt
CC(C)(C)C1COC(=O)CCC=CCC(CC(=O)N(CCO)Cc2ccccc2)C(=O)N1 (stereo not given),nt,nt,nt,nt,0.67,nt,nt,nt
Nc1ccc2oc(-c3cccc(Br)c3)nc2c1,-1,nt,-2,-1,0.69,nt,nt,nt
O=C(O)c1ccc(C=NNC(=O)c2ccc(Br)cc2)cc1,nt,nt,nt,nt,0.6,nt,nt,nt
Cc1nnc(NCc2cccc(Cl)c2)c2ccccc12,1,1,1,3,0.63,nt,nt,nt
Cc1ccc(NC(=S)NC(NC(=O)c2ccco2)C(Cl)(Cl)Cl)cc1 (stereo not given),11*,14*,2,12,0.61,9,11,14
CC1CN(C(C)CO)C(=O)Cc2cc(NS(C)(=O)=O)ccc2OC1CN(C)Cc1ccc(Cl)c(Cl)c1 (stereo not given),nt,nt,nt,nt,0.66,nt,nt,nt
Cc1ccc(C)c(NS(=O)(=O)c2c(C)nc3sccn3c2=O)c1,0,99*,-10,-2,0.7,-2,-2,-2
CN=c1scc(-c2cccs2)n1/N=C/c1ccc(O)c(O)c1O,10,13*,2,11,nt,5,6,8
FC(F)(F)c1cccc(NC(=S)NCC2COc3ccccc3O2)c1 (stereo not given),5,12*,-7,5,0.62,7,8,7
Cc1ccc(-c2nc3ccc(Cl)cc3c(=O)n2O)cc1,7,11*,-6,4,0.66,5,7,10
O=[N+]([O-])c1ccc(NC(c2ccccc2)c2ccc3cccnc3c2O)cc1 (stereo not given),nt,7,3,nt,0.74,nt,nt,nt
CC(C)CC(NC(=O)c1nc[nH]c1C(=O)N1CCN(c2ccccc2)CC1)C(=O)OC(C)(C)C (stereo not given),nt,nt,nt,nt,0.69,nt,nt,nt
Cc1ccc(NC(=O)CC2S/C(=N/N=Cc3c[nH]c4ccccc34)NC2=O)cc1 (stereo not given),nt,nt,nt,nt,0.73,nt,nt,nt
CN(C)CCNc1cccc2sc3ccc(O)cc3c(=O)c12,nt,13*,nt,nt,nt,-3,-3,3
CC(=O)OCC1=C(C(=O)O)N2C(=O)C(NC(=O)C(C)Cn3nc(C)c(Cl)c3C)C2SC1 (stereo not given),0,2,4,-1,0.64,nt,nt,nt
O=C(CNCc1ccccc1Cl)Nc1cc(S(=O)(=O)N2CCOCC2)ccc1Cl,1,-1,1,0,0.63,nt,nt,nt
O=C(O)c1cccc(NC(=S)NC(NC(=O)c2ccco2)C(Cl)(Cl)Cl)c1 (stereo not given),-1,-1,-1,1,0.69,nt,nt,nt
COc1ccc(C)c2sc(=NC(=O)c3ccccc3)n(C)c12,0,100*,-10,-4,0.78,-1,1,1
Cc1ccc(-c2[nH]c3cc(C(=O)NCCCn4ccnc4)ccc3c(=O)c2O)cc1,8,11*,-3,11,0.68,3,5,7
CCCCC(=O)NC(c1ccc(Cl)cc1Cl)c1ccc2cccnc2c1O (stereo not given),nt,19*,4,nt,nt,13*,14,31*
